# In PubChem BioAssay (NCI):
# “And” between values parts separate entries of the source, which are not always exact repeats. Identical values can stand only once. About 83,000 compounds went through this panel and 20% of them were active in at least one assay; those are over-represented in the sample as a whole.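 Growth was measured after 48 h exposure to one concentration of compound in 96-well plates. Values under 10 count as active.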 The source made the active and inactive calls.
# Test system: UO-31 renal
# Test: NCI-60 one-dose screen, 48 h (100 = growth as untreated, 0 = no growth, -100 = all killed)
# Settings: 10 µM
# Protocol: Growth inhibition of the UO-31 human tumor cell line is measured as a screen for anti-cancer activity. Cells are grown in 96 well plates and exposed to the test compound for 48 hours. Compounds are tested at a single concentration, which is 10^-5 M for most compounds. The reported endpoint is percent growth (GI% or GIPRCNT), where numbers from 0 - 100% represent growth inhibition, and numbers from -100% - 0 represent cell death. For example, a value of 40 represents 60% growth inhibition. A value of 0 means no net growth occurred over the course of the experiment. A value of -40 indicates 40% of cells at the beginning of the experiment died by the end of the experiment. A value of -100 means all cells are dead at the end of the experiment.
# NCI-60 Human Tumor Cell Lines Screen was performed using the standard one-dose NCI protocol, which is described in more detail at https://dtp.cancer.gov/discovery_development/nci-60/default.htm.
# Compounds with GIPRCNT values below 10 were considered active. Activity score was based on GIPRCNT using the following formula: […]
# Score is 0 for GIPRCNT values of 100 or above, 50 for GIPRCNT values of 0, and 100 for GIPRCNT values of -100.
row,Compound,growth
1,COC12c3c(C)cc(O)c4c(=O)occ(c34)C(=O)C1C13COC(=O)c4c(O)cc(C)c(c41)C(=O)C2C3OC(C)=O (stereo not given),91.5% (inactive)
2,O=[N+]([O-])/C=C/c1ccc([N+](=O)[O-])cc1,-82.9% (active) and 62.7% (inactive)
3,C[CH2][Hg][S]c1ccccc1C(=O)O,-61.8% (active)
4,CC/C(=C/c1ccc(OC)cc1)[N+](=O)[O-],-61.6% (active)
5,O=[N+]([O-])c1ccc(N2CCOCC2)c2c1no[n+]2[O-],8.16% (active)
6,S=C=NCCc1ccccc1,51.3% (inactive)
7,O=C(CCl)Nc1ccc(Cl)cc1,79.7% (inactive)
8,COc1ccc(/C=C\[N+](=O)[O-])cc1OC,33.1% (inactive) and 75.1% (inactive)
9,Cn1c(O)c(N=O)c(=O)n(C)c1=O,89.1% (inactive) and 85.7% (inactive)
10,Cc1cc([N+](=O)[O-])c2ccccc2[n+]1[O-],-26.7% (active) and -48.8% (active)
11,COc1cc([C@@H]2c3cc4c(c(O)c3C[C@H]3COC(=O)[C@@H]32)OCO4)cc(OC)c1OC,32.7% (inactive)
12,CCOP(=O)(OCC)C(O)c1ccccc1Cl (stereo not given),90.5% (inactive)
13,Cc1cc(C(C)(C)c2ccc(O)c(C)c2)ccc1O,79% (inactive)
14,CN(C)CC1(N)C(=O)NC(=O)NC1=O,96.3% (inactive)
15,O=[N+]([O-])/C=C/c1ccc(Cl)cc1[N+](=O)[O-],-45.7% (active)
16,Oc1ccccc1-c1ccccc1,91.1% (inactive)
17,C[C@@H]1C[C@@H]([C@H](O)CC2CC(=O)NC(=O)C2)C(=O)[C@@H](C)C1,0.7% (active)
18,[Cl][Hg][c]1ccc2ccccc2c1,-89.3% (active)
19,CC(Cc1ccc2c(c1)OCO2)NN (stereo not given),96.7% (inactive)
20,CCOP(=O)(OCC)/C(C#N)=C/c1ccc(Br)cc1,81.3% (inactive)

row,Compound,growth
1,O=C1C(=O)c2ccccc2-c2ccccc21,-86.4% (active)
2,Oc1c(Cl)cc(Cl)c2ccccc12.[Cu+2],49% (inactive)
3,C=C1C(=O)O[C@@H]2C[C@@H](C)[C@@H]3C=CC(=O)[C@@]3(C)[C@@H](O)[C@H]12,-94.9% (active)
4,COc1ccc2c(ccc3oc([N+](=O)[O-])cc32)c1,-13.4% (active)
5,NC(=O)c1cc([N+](=O)[O-])c(Cl)c([N+](=O)[O-])c1Cl,-62.6% (active)
6,O=C1CCC(=O)N1SC(Cl)(Cl)Cl,99.1% (inactive)
7,COc1cc(/C=C\[N+](=O)[O-])ccc1O,44.5% (inactive) and 70.1% (inactive)
8,COc1cc2c(c(OC)c1OC)-c1ccc(O)c(=O)cc1[C@@H](NC(C)=O)CC2,53.3% (inactive)
9,NNc1ccccc1,64% (inactive)
10,CC1CCC2(OC1)OC1C(O)C3C4CCC5CC(OC6OC(CO)C(OC7OC(CO)C(O)C(OC8OCC(O)C(O)C8O)C7OC7OC(CO)C(O)C(OC8OC(CO)C(O)C(O)C8O)C7O)C(O)C6O)C(O)CC5(C)C4CCC3(C)C1C2C (stereo not given),-96.8% (active)
11,CC12OOC(c3ccccc31)c1c2ccc2ccccc12 (stereo not given),-95.4% (active)
12,C=NCC#N,87.1% (inactive) and 91.8% (inactive)
13,COc1ccccc1/C=C/[N+](=O)[O-],62% (inactive)
14,[Cl][Sn]([c]1ccccc1)([c]1ccccc1)[c]1ccccc1,-87.9% (active)
15,C#CC1(O)CCC(C(C)(C)C)CC1 (stereo not given),108% (inactive)
16,CC(C)c1cc([N+](=O)[O-])cc([N+](=O)[O-])c1O,85.8% (inactive)
17,CCCCCCCC[N+]12CN3CN(CN(C3)C1)C2,87.9% (inactive)
18,O=c1[nH]c2ccccc2n1C1CCN(CCCC(c2ccc(F)cc2)c2ccc(F)cc2)CC1,33.1% (inactive) and 12.5% (inactive)
19,CC(=O)Nc1c2sscc-2n(C)c1=O,-100% (active)
20,[O-][n+]1ccccc1S,62% (inactive)
